{
  "source": "PubChem BioAssay (Tox21)",
  "note": "“And” between values parts separate entries of the source, which are not always exact repeats. Equal values may be shown once. Inconclusive results are not listed. A call without a number means that no potency is given here. The source made the active and inactive calls. Calls follow the shape of the full dose curve.",
  "data": [
    {"assay": "p53 small molecule agonists, cell-based qHTS assay with rat liver microsomes: qHTS cell viability counter screen (AID 1963580); also: nearly all actives have a fitted effect of over 45% in size", "settings": "p53RE-bla HCT-116 + rat microsomes, ATP viability, 16 h; series mostly up to 66 µM", "text": "National Center for Advancing Translational Sciences [NCATS]\nDivision of Preclinical Innovation [DPI]\nU.S. Environmental Protection Agency [EPA]\nNational Institutes of Environmental Health Sciences [NIEHS]\nNational Toxicology Program [NTP]\nU.S. Food and Drug Administration [FDA]\np53, a tumor suppressor protein, is activated following cellular insult, including DNA damage and other cellular stresses. The activation of p53 regulates cell fate by inducing DNA repair, cell cycle arrest, apoptosis, or cellular senescence. The activation of p53, therefore, is a good indicator of DNA damage and other cellular stresses. The CellSensor p53RE-bla HCT-116 cell line contains a stably integrated beta-lactamase reporter gene under control of the p53 response elements. The activation of the reporter gene under culture conditions can be detected by fluorescence intensity. This cell line was used to screen the Tox21 10K compound library in the condition of presence of rat liver microsomes and to identify agonists that activate the p53 signaling pathway after in vitro metabolic activation (Ooka et al., Archive of Toxicology 96:1975-1987, 2022). The cytotoxicity of the Tox21 compound library against the p53 RE-bla HCT-116 cell line was tested in parallel by measuring the intra cellular ATP content in the same wells.\nTox21 Assay Protocol Summary:\nThe p53RE-bla cells were dispensed at 4,000cells/3ul/well in 1536-well black-clear bottom plates. After the assay plates were incubated at 37 C, 5% CO2 incubator for 5 hours, 23 nL of compounds dissolved in DMSO, positive controls or DMSO only was transferred to the assay plate. Following compound addition, 3 uL of rat liver microsomes (Molecular Toxicology, Boone, NC) at final concentration of 0.5 mg/mL and 1uL of B-Nicotinamide adenine dinucleotide 2'-phosphate (NADPH) at final concentration of 0.5 mg/mL were transferred to the assay plate. The plates were incubated at 37 C for 16 hours. 1 uL of LiveBLAzer detection mixture was added to each well and the plates were incubated at room temperature in the dark for 2 h. Fluorescence intensity at 460 and 530 nm emission and 405 nm excitation were measured by an Envision plate reader. For cell viability readout that measures cytotoxicity, 4 ul/well of CellTiter-Glo reagent was added into the assay plates using a Flying Reagent Dispenser. After 30 min incubation at room temperature, the luminescence intensity in the plates was measured using a ViewLux plate reader.", "values": [
      {"smiles": "CN(C)CCCN(C)C", "activity change, negative = cytotoxicity": "0.34% [at 5.99 µM] (inactive)"},
      {"smiles": "CC/C=C\\CC/C=C/CO", "Potency": "inactive"},
      {"smiles": "C[C@](N)(Cc1ccc(O)cc1)C(=O)O", "activity change, negative = cytotoxicity": "-5.36% [at 5.99 µM] (inactive)"},
      {"smiles": "O=C(O)c1ccc(O)c(O)c1", "Potency": "inactive"},
      {"smiles": "CN(C/C=C/C#CC(C)(C)C)Cc1cccc2ccccc12", "Potency": "inactive"},
      {"smiles": "CCCCOc1ccc(CC(=O)NO)cc1", "Potency": "inactive"},
      {"smiles": "CN(CCCN1c2ccccc2CCc2ccccc21)CC(=O)c1ccc(Cl)cc1", "Potency": "inactive"},
      {"smiles": "CC/C=C\\CCCCCCCCCCOC(C)=O", "Potency": "inactive"},
      {"smiles": "OC(CCN1CCCCC1)(c1ccccc1)C1CCCCC1", "note": "(stereo not given)", "Potency": "inactive"},
      {"smiles": "CCCCc1cc2ccccc2c(OCCN(C)C)n1", "Potency": "inactive"},
      {"smiles": "Oc1ccc(N=Nc2ccccc2)cc1", "Potency": "inactive"},
      {"smiles": "CC(C)c1nc(CN(C)C(=O)N[C@H](C(=O)N[C@@H](Cc2ccccc2)C[C@H](O)[C@H](Cc2ccccc2)NC(=O)OCc2cncs2)C(C)C)cs1", "Potency": "inactive"},
      {"smiles": "CC(C)(C)C(O)/C=C/c1ccc2c(c1)OCO2", "note": "(stereo not given)", "Potency": "inactive"},
      {"smiles": "Cc1c(N)cccc1N", "Potency": "inactive"},
      {"smiles": "CCN1CCOCC1", "Potency": "inactive"},
      {"smiles": "CCN(CC)CCCC(C)Nc1ccnc2cc(Cl)ccc12", "note": "(stereo not given)", "activity change, negative = cytotoxicity": "0.0381% [at 5.99 µM] (inactive) and -13.2% [at 13.5 µM] (inactive)"},
      {"smiles": "Cc1cc2nc3c(=O)[nH]c(=O)nc-3n(C[C@H](O)[C@H](O)[C@H](O)CO)c2cc1C", "Potency": "inactive"},
      {"smiles": "O=C(O)c1ccc(S(=O)(=O)O)cc1C(=O)O", "Potency": "inactive"},
      {"smiles": "OCCOc1cccc(OCCO)c1", "Potency": "inactive"},
      {"smiles": "Cc1ccc(C(=O)O)cc1[N+](=O)[O-]", "Potency": "inactive"},
      {"smiles": "Cc1cc(O)c2c(O)c3c(O)cccc3cc2c1", "Potency": "inactive"},
      {"smiles": "CCC(=O)/C=C/c1ccc(OC)cc1", "Potency": "inactive"},
      {"smiles": "N=C(N)N", "Potency": "inactive"},
      {"smiles": "CC(=O)Nc1ccc(S(=O)(=O)Nc2ccc([N+](=O)[O-])cc2)cc1", "Potency": "inactive"},
      {"smiles": "C[C@H]1COc2c(C3(N)CC3)c(F)cc3c(=O)c(C(=O)O)cn1c23", "Potency": "inactive"},
      {"smiles": "CCC(=O)C1CC(C(C)C)CC=C1C", "note": "(stereo not given)", "Potency": "inactive"},
      {"smiles": "COC(=O)C1=C(C)NC(C)=C(C(=O)OCC(C)=O)C1c1ccccc1[N+](=O)[O-]", "note": "(stereo not given)", "Potency": "inactive"},
      {"smiles": "NS(=O)(=O)c1cc2c(cc1Cl)NC(CSCc1ccccc1)=NS2(=O)=O", "Potency": "inactive"},
      {"smiles": "C#Cc1cccc(Nc2ncnc3cc(OCCOC)c(OCCOC)cc23)c1", "Potency": "inactive"},
      {"smiles": "Cc1ccccc1N=Nc1ccc(N=Nc2c(O)ccc3ccccc23)c(C)c1", "Potency": "inactive"},
      {"smiles": "S=c1[nH]c2ccccc2s1", "Potency": "inactive"},
      {"smiles": "CC(C)C[C@H](NC(=O)CNC(=O)[C@H](Cc1ccc(O)cc1)NC(=O)[C@H](CO)NC(=O)[C@H](Cc1c[nH]c2ccccc12)NC(=O)[C@H](Cc1cnc[nH]1)NC(=O)[C@@H]1CCC(=O)N1)C(=O)N[C@@H](CCCN=C(N)N)C(=O)N1CCC[C@H]1C(=O)NCC(N)=O", "note": "(stereo in doubt)", "Potency": "inactive"},
      {"smiles": "OCCN1CCN(CCO)CC1", "Potency": "inactive"},
      {"smiles": "O=C1c2ccccc2C(=O)c2c1ccc(O)c2O", "Potency": "inactive"},
      {"smiles": "CC(C)c1ccc2ncccc2c1", "Potency": "inactive"},
      {"smiles": "CC(C)(C)C(=O)CCc1ccc(Cl)cc1", "Potency": "inactive"},
      {"smiles": "C=CCOCC(O)CCl", "note": "(stereo not given)", "Potency": "inactive"},
      {"smiles": "O=C1CCCCCCCCCCCC(=O)OCCO1", "Potency": "inactive"},
      {"smiles": "CCN(CC)c1ccc2c(c1)Oc1cc(N(CC)CC)ccc1C21OC(=O)c2ccccc21", "Potency": "inactive"},
      {"smiles": "CCS(=O)(=O)c1ccc(OC)c(C(=O)OC)c1", "Potency": "inactive"}
    ]}
  ]
}
